Among the test systems are RPMI-8226 leukemia; OVCAR-8 ovarian; OVCAR-5 ovarian; OVCAR-4 ovarian; SK-OV-3 ovarian; IGROV1 ovarian; OVCAR-3 ovarian; HS 578T breast; NCI/ADR-RES ovarian; BT-549 breast; MDA-MB-435 melanoma; SW-620 colon; MCF7 breast; HCT-116 colon; HCC-2998 colon; KM12 colon; T-47D breast.
Test in all cases: NCI-60 one-dose screen, 48 h (100 = growth as untreated, 0 = no growth, -100 = all killed)
Settings in all cases: 10 µM unless noted

This is part of a sample that, as a whole, favours compounds with a hit. Of some 83,000 tested, about 20% had one in any assay.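 Cells were grown in 96-well plates and exposed to the test compound at a single concentration for 48 hours; results are reported as percent growth, with values below 10 considered active.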 Unmarked numbers belong to inactive results. Activity calls are given as the source filed them.

As for `CCCC[N+](CCCC)=c1ccc2nc3c(C)cc(N(CC)CC)cc3sc-2c1`, the growth was -48.2% (active) in the experiment on RPMI-8226 leukemia; 5.84% (active) with OVCAR-8 ovarian; 4.55% (active) in the experiment with OVCAR-5 ovarian; 22.9% in the experiment on OVCAR-4 ovarian; -8.75% (active) with SK-OV-3 ovarian; 43.2% with IGROV1 ovarian. For the same compound, the growth was -23.3% (active) with OVCAR-3 ovarian; 6.6% (active) in the experiment on HS 578T breast; -11.9% (active) in the experiment on NCI/ADR-RES ovarian; 2.12% (active) in the experiment with BT-549 breast; -88.1% (active) in the experiment on MDA-MB-435 melanoma; -71.9% (active) in the experiment on SW-620 colon. Also, the growth in the experiment on MCF7 breast was -50% (active); with HCT-116 colon it was -24.7% (active); with HCC-2998 colon, 24.4%; in the experiment with KM12 colon, 0.608% (active).

On to `O=C(CCc1nnc(SCc2ccccc2)s1)c1nc2ccccc2[nH]1`, for which the growth was 82.9% in the experiment on RPMI-8226 leukemia; 98.7% with OVCAR-8 ovarian; 99.2% in the experiment with OVCAR-5 ovarian; 85.7% in the experiment with OVCAR-4 ovarian; 103% in the experiment with SK-OV-3 ovarian; 103% in the experiment on IGROV1 ovarian. Moreover, the growth with OVCAR-3 ovarian is 106%; in the experiment on HS 578T breast, 106%; with NCI/ADR-RES ovarian it was 87.1%; in the experiment with BT-549 breast it was 108%; in the experiment on MDA-MB-435 melanoma, 102%; in the experiment with SW-620 colon, 107%. Further, the growth was 92.1% in the experiment with MCF7 breast, 95% in the experiment with HCT-116 colon, 101% with HCC-2998 colon and 110% in the experiment with KM12 colon.

Take `Nc1c2ccccc2nc2ccccc12` (tested in a mixture with another compound): the growth in the experiment with RPMI-8226 leukemia was 7.88% (active); with OVCAR-8 ovarian, 4.39% (active); in the experiment with OVCAR-5 ovarian it was 15.6%; with OVCAR-4 ovarian, 19%; with SK-OV-3 ovarian, 32.6%; with IGROV1 ovarian it was 22.9%. Besides, the growth is 32.6% in the experiment on OVCAR-3 ovarian; 42.9% in the experiment on HS 578T breast; 19.4% with NCI/ADR-RES ovarian; 28.9% with T-47D breast; 57.3% in the experiment with BT-549 breast; 18.6% with MDA-MB-435 melanoma. Besides, the growth in the experiment with SW-620 colon was 15.6%; in the experiment with HCT-116 colon, 13.6%; in the experiment on HCC-2998 colon, 28.7%; in the experiment with KM12 colon it was 23%.

For `Cc1cc(C)n(C(=O)c2nn(-c3ccc(Cl)cc3)cc2O)n1`, the growth is -0.413% (active) with RPMI-8226 leukemia; 26.3% with OVCAR-8 ovarian; 64.1% in the experiment on OVCAR-5 ovarian; 67.7% with OVCAR-4 ovarian; 87.5% with SK-OV-3 ovarian; 25.3% in the experiment with IGROV1 ovarian. Also, the growth in the experiment with OVCAR-3 ovarian was 50.9%; with HS 578T breast, 7.1% (active); in the experiment with NCI/ADR-RES ovarian, 22.6%; in the experiment on T-47D breast, 46.3%; in the experiment on MDA-MB-435 melanoma, 32.1%; with SW-620 colon, 81.4%. For the same compound, the growth in the experiment on MCF7 breast was 81%; in the experiment on HCT-116 colon, 8.59% (active); with HCC-2998 colon it was 82.8%; in the experiment on KM12 colon, 36.3%.

Turning to `CCOC(=O)C1=C(COCCN)NC(C)=C(C(=O)OC)C1c1ccccc1Cl` (stereo unspecified), the growth was 45.9% in the experiment with RPMI-8226 leukemia; 82% in the experiment with OVCAR-8 ovarian; 74.7% with OVCAR-5 ovarian; 78.9% with OVCAR-4 ovarian; 94.2% in the experiment with SK-OV-3 ovarian; 73.6% in the experiment with IGROV1 ovarian. Also, the growth with OVCAR-3 ovarian is 68.5%; in the experiment with HS 578T breast, 80.3%; in the experiment on NCI/ADR-RES ovarian it was 80%; in the experiment on T-47D breast it was 51.7%; in the experiment with BT-549 breast, 86.5%; in the experiment with MDA-MB-435 melanoma, 68.7%. In addition, the growth with SW-620 colon was 53.4%; in the experiment on HCT-116 colon, 45.9%; with HCC-2998 colon, 3.32% (active); in the experiment with KM12 colon it was 68.9%.

Take `NC(=O)c1ccccc1NC(=O)c1ccccc1Cl`: the growth with RPMI-8226 leukemia is 85%; with OVCAR-8 ovarian, 99.4%; in the experiment on OVCAR-5 ovarian it was 108%; with OVCAR-4 ovarian, 98.3%; with SK-OV-3 ovarian, 107%; in the experiment with IGROV1 ovarian, 96%. The growth is 109% in the experiment on OVCAR-3 ovarian; 108% with HS 578T breast; 115% in the experiment with NCI/ADR-RES ovarian; 96.4% with T-47D breast; 105% in the experiment on MDA-MB-435 melanoma; 108% in the experiment on SW-620 colon. For the same compound, the growth in the experiment on MCF7 breast was 115%; with HCT-116 colon it was 103%; in the experiment on HCC-2998 colon, 116%; in the experiment with KM12 colon it was 105%.

Consider `C[n+]1c2ccccc2c(Nc2ccc(N3CCCCC3)cc2)c2[nH]c3ccccc3c21`, for which the growth with RPMI-8226 leukemia was -72.4% (active); in the experiment on OVCAR-8 ovarian, -87.4% (active); in the experiment with OVCAR-5 ovarian it was -86.2% (active); in the experiment with OVCAR-4 ovarian, -35.3% (active); in the experiment with SK-OV-3 ovarian, -75.8% (active); in the experiment on IGROV1 ovarian, -97% (active). The growth with OVCAR-3 ovarian was -95.7% (active); in the experiment with HS 578T breast, -69.5% (active); in the experiment on NCI/ADR-RES ovarian it was -61.8% (active); in the experiment on T-47D breast, -55.7% (active); in the experiment on MDA-MB-435 melanoma, -96.4% (active); in the experiment with SW-620 colon, -90.8% (active). The growth is -74.6% (active) in the experiment on MCF7 breast, -98.7% (active) in the experiment with HCT-116 colon, -96.1% (active) with HCC-2998 colon and -96.5% (active) with KM12 colon.

Consider `CCN(CC)CCCCNc1c2ccccc2[n+](C)c2c1[nH]c1ccccc12`, for which the growth was -42.6% (active) with RPMI-8226 leukemia; -11.9% (active) in the experiment with OVCAR-8 ovarian; -5.18% (active) in the experiment on OVCAR-5 ovarian; -2.34% (active) with OVCAR-4 ovarian; -11.5% (active) with SK-OV-3 ovarian; -34.2% (active) with IGROV1 ovarian. Also, the growth in the experiment with OVCAR-3 ovarian was -13.6% (active); in the experiment with HS 578T breast, -48.1% (active); in the experiment with NCI/ADR-RES ovarian, 86.5%; with T-47D breast it was -11.7% (active); in the experiment with MDA-MB-435 melanoma, -77.1% (active); in the experiment on SW-620 colon, -7.04% (active). Also, the growth in the experiment on MCF7 breast is -7.18% (active); with HCT-116 colon, 0.472% (active); in the experiment on KM12 colon, -12.9% (active).

Take `CC(C)c1nc(N(C)S(C)(=O)=O)nc(-c2ccc(F)cc2)c1/C=C/[C@@H](O)C[C@@H](O)CC(=O)O`: the growth in the experiment on RPMI-8226 leukemia was 113%; in the experiment with OVCAR-8 ovarian, 90.5%; in the experiment with OVCAR-5 ovarian, 108%; in the experiment on OVCAR-4 ovarian it was 100%; in the experiment with SK-OV-3 ovarian it was 104%; in the experiment with IGROV1 ovarian it was 105%. For the same compound, the growth is 99.4% with OVCAR-3 ovarian; 110% with HS 578T breast; 104% in the experiment with NCI/ADR-RES ovarian; 99.4% with T-47D breast; 103% in the experiment with BT-549 breast; 109% with MDA-MB-435 melanoma. The growth is 107% in the experiment on SW-620 colon, 97.5% in the experiment on HCC-2998 colon and 95.8% in the experiment with KM12 colon.

Regarding `CCN(CC)CCOc1ccccc1-n1c(C)ccc1-c1ccccc1`, the growth in the experiment with RPMI-8226 leukemia was 63.2%; in the experiment with OVCAR-8 ovarian it was 97.5%; in the experiment on OVCAR-5 ovarian it was 101%; in the experiment on OVCAR-4 ovarian, 106%; with SK-OV-3 ovarian, 99.5%; in the experiment with IGROV1 ovarian, 71.4%. Moreover, the growth with OVCAR-3 ovarian is 78.9%; with HS 578T breast it was 82.5%; in the experiment with NCI/ADR-RES ovarian, 85.4%; in the experiment on T-47D breast it was 91.9%; in the experiment with MDA-MB-435 melanoma it was 42.1%; in the experiment on SW-620 colon, 36.7%. The growth with MCF7 breast is 98.3%; in the experiment on KM12 colon it was 50.6%.
